A selection: hits, their analogues and other compounds. The true share with any hit is near 11%.
IMPase cell inh – qHTS Assay for Identifying the Cell-Membrane Permeable IMPase Inhibitors. CHO-M1 cells, IP1 accumulation, HTRF TR-FRET ratio. 120,000 tested, under 10 active. Inositol monophosphatase 1 (Rattus norvegicus), P97697. inhibition (IP1 accumulation), % at 46.1 µM; active = well fitted curve in the direction sought with a large enough effect in the signal ratio, not every such curve was filed as active; inconclusive = small, poorly fitted or top-dose-only effect, or a change in a side signal; inactive = no such curve, though single readings can be large or run the other way; the % refers to the signal ratio;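 note: cells stimulated with carbachol in lithium chloride buffer; plate controls were DMSO basal wells for no effect and reference inhibitor wells for full effect; higher means more IMPase inhibition seen as more IP1 and lower FRET ratio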
Target sequence (P97697 whole entry, looked up): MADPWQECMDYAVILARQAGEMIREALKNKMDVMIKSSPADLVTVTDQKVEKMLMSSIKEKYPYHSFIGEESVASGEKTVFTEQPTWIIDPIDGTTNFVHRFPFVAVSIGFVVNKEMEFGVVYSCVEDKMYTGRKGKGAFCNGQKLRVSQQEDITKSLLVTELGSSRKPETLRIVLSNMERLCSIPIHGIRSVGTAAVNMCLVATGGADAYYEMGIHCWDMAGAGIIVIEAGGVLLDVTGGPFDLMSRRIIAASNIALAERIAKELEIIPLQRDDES
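Measured: the HTRF emission ratio (665/620 nm) plus the 620 nm donor channel, each fitted to the Hill equation to give AC50. Cells were CHO-M1 given compounds up to 46 uM and a 30 min carbachol stimulation at 37C.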
PNC inhibitor – High Content Assay for Compounds that inhibit the Assembly of the Perinucleolar Compartment; PC3M PTB-GFP, PNC prevalence imaging, 16 h; hits give low values; activity change (PNC), negative = inhibition, % at 10 µM; actives 3.1% (n = 140,000); AID 2417, 2010;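 active = readout at or below -70, meaning at least 70% loss of cells showing the perinucleolar compartment, a nuclear body marking cancer cells; inconclusive = readout between -30 and a set limit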;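 note: plate controls were DMSO wells for no effect and camptothecin positive control wells for full effect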
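PC3M cells stably expressing PTB-GFP, 750–1000 cells/well, treated 16 h at 37 °C with compound (23 nl of library stock), in duplicate. After paraformaldehyde fixation and Hoechst stain, imaged at 20x; PNC prevalence scored by image analysis.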
IMPase Li inh – qHTS Assay for Identifying the Cell-Membrane Permeable IMPase Inhibitors: Potentiation with Lithium. CHO-M1 cells, IP1 TR-FRET (IP-One), carbachol + lithium. Potency, µM (highest dose often 59.4 µM), for the others: top-dose activity, negative = IMPase inhibition, hits mostly inhibitors. actives 0.35% (n = 210,000); active = well fitted inhibition curve with a large enough effect; inconclusive = small, poorly fitted or top-dose-only effect; inactive = no such curve, though single readings can be large or run the other way;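 note: IP1 builds up when IMPase is blocked and the TR-FRET signal falls; potency is the fitted concentration of half-maximal effect; plate controls were basal vehicle for no effect and high inhibitor control for full effect; nearly all actives have a fitted effect of over 50% in size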
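Readout is a homogeneous TR-FRET IP1 immunoassay (Ex 320, Em 665 and 620), where raised cytosolic IP1 lowers signal. Cells were CHO-M1 treated 30 min at 37C with test compounds plus a little lithium; AC50 values came from Hill-equation fitting.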
ALDH1A1 block – qHTS Assay for Inhibitors of Aldehyde Dehydrogenase 1 (ALDH1A1) | Aldehyde dehydrogenase 1A1 (Homo sapiens), P00352 | Purified ALDH1A1, NADH fluorescence, propionaldehyde substrate | Potency, µM (titrated, usually from 75.3 µM), inactives show top-dose activity, negative = inhibition, hits mostly inhibitors | actives 7.3% (n = 220,000) | AID 1030, 2008;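 note: potency is the fitted concentration of half-maximal effect; plate controls were no enzyme wells and a reference inhibitor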
HPGD inh – qHTS Assay for Inhibitors of HPGD (15-Hydroxyprostaglandin Dehydrogenase). purified HPGD, NADH fluorescence kinetic, PGE2 substrate. Potency, µM, inactives show top-dose activity change, negative = inhibition, most hits filed as inhibitors. actives 4.3% (n = 150,000). AID 894, 2007; note: potency is the fitted concentration of half-maximal effect
Target sequence (P15428 whole entry, looked up): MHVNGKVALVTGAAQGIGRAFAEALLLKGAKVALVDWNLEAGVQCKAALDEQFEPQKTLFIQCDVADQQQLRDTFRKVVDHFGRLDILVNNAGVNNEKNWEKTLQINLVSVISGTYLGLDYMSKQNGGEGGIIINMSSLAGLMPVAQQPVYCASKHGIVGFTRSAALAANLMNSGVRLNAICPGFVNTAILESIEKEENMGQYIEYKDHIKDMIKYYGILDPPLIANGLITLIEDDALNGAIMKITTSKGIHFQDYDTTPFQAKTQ
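NADH formation kinetics: reaction with 30 uM PGE2 and 1 mM NAD+ (final), 20 nM enzyme, Tris-HCl pH 8 with Tween 20, after 15 min compound preincubation at room temperature. Fluorescence change, last versus first of five reads.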
The depositor's hits bear a star; ? = inconclusive; nt = no result shown; [ ] = dose if it differs, or a comment. Unless noted, calls come from the whole dose curve; as a rule, active = well fitted inhibition curve with a large enough effect (not every such curve was filed as active); inconclusive = small, poorly fitted or top-dose-only effect, or another doubt; inactive = no such curve, though single readings can be large or run the other way. Unless noted, % is set by controls: 0 for no effect and ±100 for the full control effect.

SMILES	IMPase cell inh	PNC inhibitor	IMPase Li inh	ALDH1A1 block	HPGD inh
COC(=O)c1sc(N)c(C(=O)OC)c1COC(=O)c1c(C)noc1C	2	-21	0%[38.3 µM]	-11%	18µM*
CCN(CC)S(=O)(=O)c1ccc(O)c(NS(=O)(=O)c2ccccc2F)c1	nt	2	4%	13µM*	25µM*
Cc1cccc(NC(=O)CSc2nnc([C@@H]3CCCN3C(=O)OC(C)(C)C)o2)c1C	4	5	-13%[38.3 µM]	3.5µM*	-8%
CCCOC(=O)c1c(NC(=O)C2C3C=CC(C3)C2C(=O)O)sc2c1CCC(C)C2 (stereo not given)	nt	nt	-3%	10µM*	nt
CCOc1ccc(NCC(=O)c2ccc(C)cc2)cc1	nt	nt	3%	3.2µM*	nt
Cc1cnc(CNc2ccnc(-c3ccoc3)n2)cn1	nt	nt	7%	0%	nt
Cc1cc(=O)oc2cc(OCC(=O)NCc3ccco3)ccc12	-6	-100*	1%	?	?
Cc1cc2oc3c(c(=O)c2cc1C)C(c1ccc(F)cc1)N(CCCN1CCOCC1)C3=O (stereo not given)	-2	24	-4%	7.1µM*	-18%
Clc1ccc(/C=N/Nc2nn[nH]n2)cc1	-22	-100*	7%	4%	-11%
CC(Sc1nnnn1C)C(=O)Nc1ccc(Oc2ccccc2)cc1 (stereo not given)	1	38	23%[38.3 µM]	-12%	?
CC1(C)CC(=O)C(C(N)=NC(=O)c2ccc([N+](=O)[O-])cc2)=C(O)C1	nt	nt	-5%	8%	nt
O=C(O)c1cc(S(=O)(=O)NCc2ccco2)c(Cl)cc1Cl	5	-3	-16%[38.3 µM]	20µM*	-18%
Cc1cc(-n2c(C)cc(C(=O)CSc3nnc4sc5ccccc5n34)c2C)no1	7	-12	17%[38.3 µM]	3%	-20%
O=C1CC(c2ccccc2)CC(=O)C1CS(=O)(=O)c1ccccc1 (stereo not given)	nt	nt	-5%	11µM*	nt
Cc1ccc(C2=Nc3ccccc3S[C@@H](c3cccc([N+](=O)[O-])c3)C2)cc1	nt	nt	16%	-12%[13.5 µM]	-29%
COC(=O)N/N=C\c1cccc(OC(=O)c2cccs2)c1	nt	nt	1%	-8%	nt
CC1CCc2nn(CC(=O)NCCN3CCOCC3)cc2C1 (stereo not given)	10	-82*	20%[38.3 µM]	1%	-5%
CC(=C\C(=O)O)/C(=C/c1ccc(C)o1)C(=O)O	nt	-2	-5%	22µM*	-19%
CC(=O)O[C@]1(C(C)=O)CC[C@H]2[C@@H]3C=C(Cl)C4=CC(=O)CC[C@]4(C)[C@H]3CC[C@@]21C	nt	-1	-5%	?	-7%
CC1CCCN(C(=O)C2CCN(S(=O)(=O)c3cccc4cccnc34)CC2)C1 (stereo not given)	2	52	30%[38.3 µM]	?	14µM*
Cc1c2cnccc2c(C)c2c1c1ccccc1n2CCOC(=O)c1ccccc1	nt	nt	-4%	-15%[13.5 µM]	?
CCCN1CN(Cc2ccccc2)CC2=C1CC(C)(C)CC2=O	15	-25	-3%[38.3 µM]	7.9µM*	-19%
Cc1cccc(C2NC(c3cccc(C)c3)C([N+](=O)[O-])C(C)(C)C2[N+](=O)[O-])c1 (stereo not given)	nt	-4	2%	15%	-3%
Cc1cc(SCNC(=O)c2ccccc2)nc(C(C)C)n1	nt	nt	2%	?	nt
O=C(OCC(=O)N1CCCC1)c1ccccc1OCc1ccccc1	-3	28	7%	0%	1%
COCCOC(=O)C1=C(C)NC(=S)NC1c1cccs1 (stereo not given)	nt	nt	-1%	22µM*	nt
COC(=O)c1ccccc1NC(=S)NC(NC(=O)COc1ccccc1)C(Cl)(Cl)Cl (stereo not given)	7	68	8%[38.3 µM]	?	22µM*

Screening results: PubChem, National Center for Advancing Translational Sciences (NCATS)
